Measurements reported in PubChem BioAssay AID743402 (Broad Institute, 2014).
In all, about 1,200 compounds went through this assay and about 140 (12%) were called active.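 Rule for the calls: active = fitted curve falls past -35% activity change at a dose under twice the top valid dose, in every replicate test; inconclusive = replicate tests disagree on the call; inactive = the rest, including activity in the opposite direction.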 These entries were drawn from the full list.

Assay: restoration of mutant CFTR halide transport – FRT cells, YFP quenching, cherry-pick, dose response (AID 743402);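 note: compounds act as correctors raising surface CFTR-F508del before acute activation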
Conditions: FRT CFTR-F508del YFP iodide quenching, 24 h, channel opened with forskolin and a potentiator; series mostly up to 26 µM

Activity change, negative = more quenching (active), inactive:
O=C1c2ccccc2C(=O)c2c1cccc2N(CCO)CCO
COc1ccc(S(=O)(=O)NCc2ccccn2)cc1NC(=O)c1ccccc1F
COc1cccc(N2CCN(C(=O)c3ccc(CS(=O)c4ccc(C)cc4)o3)CC2)c1 (centres undefined)
O=C(NCCOc1ccccc1)c1cc([N+](=O)[O-])ccc1N1CCOCC1
COc1ccc(OC)c(-c2cnc(OC(C)(C)C)nc2OC(C)(C)C)c1
COc1ccc([C@H]2CC(=O)C=C(c3c(OC)cccc3OC)C2)cc1
CC(C)C[C@H]1CN([C@@H](CC(C)C)CN2CCC[C@@H]2CN2C(=S)NC[C@@H]2Cc2ccc(O)cc2)C(=S)N1CCc1ccccc1
CCOC(=O)c1c(C)[nH]c(C(=O)N/N=C\c2ccccc2O)c1C
N#CC1=C(N)Oc2cc(N)ccc2C1c1cccc(F)c1 (centres undefined)
COc1ccccc1C#Cc1ccc2c(c1)O[C@@H](CN(C)Cc1cccnc1)[C@H](C)CN([C@H](C)CO)S2(=O)=O
COc1ccc([C@H]2C[C@H](O)[C@@H](n3cc(-c4ccc(F)cc4)nn3)CN2Cc2cccs2)cc1
COc1cc(C(=O)Nc2ccccc2C(=O)Nc2ccccn2)cc(OC)c1OC
COc1cccc(S(=O)(=O)N(C)C[C@@H]2Oc3cc(C4=CCCC4)ccc3S(=O)(=O)N([C@H](C)CO)C[C@H]2C)c1
COc1cc(/C=C(\C#N)c2nc3ccccc3[nH]2)cc(OC)c1O
CCCCNC(=O)CSc1nc2ccc(C)cc2[nH]1
O=C(NCCN1C(=O)S/C(=C\c2ccc(OC(F)F)cc2)C1=O)c1cnccn1
CC(=O)Nc1cccc(-c2ccnc3c2CC(C)(C(=O)Nc2ccc4c(c2)OCO4)O3)c1 (centres undefined)
O=C(NN=C1CCCC1)c1[nH]c2ccc(Cl)cc2c1-c1ccccc1
COc1cc(OC)c2c(-c3cccc(-c4sccc4C(C)=O)c3)cc(=O)oc2c1
CC(C)Oc1ncnc2c1[nH]c1ccccc12
O=c1[nH]c(/C=C/c2ccccc2F)nc2ccccc12
Cc1cccc(N2CCN(C(=O)c3ccc4[nH]c(C)c(C)c4c3)CC2)c1C
O=C1C=CCC(/C=C/c2ccccc2)O1 (centres undefined)
COc1ccc2c3c([nH]c2c1)[C@@H](CO)N(C(=O)C1CCOCC1)CC31CCN(Cc2cccc(F)c2)CC1
CN(Cc1ccccc1)S(=O)(=O)c1ccc(NC(=S)NC(=O)C2CCCC2)cc1
COc1ccc(NC(=O)c2nc(C)c(C3(C)CC(c4cccnc4)=NO3)s2)cc1 (centres undefined)
COc1ccc(C(=O)OCC(=O)N2C(C)CCCC2C)cc1S(=O)(=O)N1CCOCC1 (centres undefined)
Cc1ccc(/C=N/NC(=O)c2ccc3ccccc3c2)s1
COc1ccc(C2=Nn3c(nnc3-c3ccccc3F)SC2)cc1OC1CCOC1 (centres undefined)
O=C(N/N=C/c1c(O)ccc2ccccc12)c1ccc(CO)nc1
C[C@H](CO)N1C[C@H](C)[C@@H](CN(C)Cc2ccc(Cl)c(Cl)c2)Oc2ccc(NC(=O)Nc3ccc(C(F)(F)F)cc3)cc2CC1=O
Cc1cc(NCc2ccccn2)n2nc(C)c(-c3ccccc3)c2n1
COc1ccc(OC)c(/C(C)=N\NC(=O)c2cc3cc(Cl)ccc3n2C)c1
COc1ccc(CCNc2c3ccccc3nc3ccccc23)cc1OC
CCOC(=O)c1sc(Nc2nc(C)cc(C)n2)nc1C
COc1ccc(C)cc1Nc1c2c(nc3ccccc13)CCC2
O=S(=O)(Cc1ccc(Cl)cc1Cl)c1ccc(Cl)cc1
Cc1onc(-c2ccccc2Cl)c1C(=O)N1CCN(c2cccc(Cl)c2)CC1
CCN(Cc1ccccc1)c1ccc(/C=N/N=C(N)N)cc1
Cc1nn2cc(-c3cccc(Cl)c3)cnc2c1Br
N#C[C@H]1[C@H](c2ccc(C3=CCCCC3)cc2)[C@@H](CO)N1C(=O)NC1CCCCC1
CCc1ccc(OCc2n[nH]c(=S)n2C(C)CCCC(C)C)cc1 (centres undefined)
CCOc1ccc2[nH]c(C(=O)N/N=C/c3ccc(OC)cc3)cc2c1
C/C(=N\NC(=O)c1cc(-c2cccs2)nc2ccccc12)c1ccccn1
O=C(N/N=C/c1cccs1)c1cc(C2CC2)nc2ccccc12
CCOC(=O)c1cc2c(=Cc3ccc(N(C)C)cc3)c3ccccc3n2[n+]1C
O=C1c2ccccc2C(=O)c2c1cccc2N1CCCC1
Cc1ccc(S(=O)(=O)N2CCCCC2CCNC(=O)C(=O)NCc2ccccc2)cc1 (centres undefined)
COc1ccc(NC(=O)Nc2ccc3c(c2)C(=O)N([C@H](C)CO)C[C@@H](C)[C@H](CN(C)Cc2ccc(C(F)(F)F)cc2)OCCCC[C@H](C)O3)cc1
COc1ccc(COc2cc(-c3cccc(OC)c3)nc3ccc(NC(=O)c4ccc(OC)cc4)cc23)cc1
CCCCN1C(=O)CC(C(=O)OCC)=C1C
CC1(C(=O)NCc2cccs2)Cc2c(-c3ccc4c(c3)OCO4)ccnc2O1 (centres undefined)
CC1=NN(c2ccccc2)C(=O)C1N=Nc1cccc(O)c1 (centres undefined)
O=C1CC(c2ccccc2)CC2=C1C=Nc1ccccc1N2 (centres undefined)
CCc1c(C)nc2ncnn2c1NCCc1ccc(OC)cc1
COc1ccc(CCNc2ncnc3c2oc2ccccc23)cc1OC
O=C1CN(S(=O)(=O)Cc2ccccc2)C[C@@H]2[C@@H](c3ccc(C#Cc4cccc(F)c4)cc3)[C@H](CO)N12
Cc1ccc2nc(-c3ccc4c(c3)OCCO4)cn2c1
CCCCNC(=O)C(=O)Nc1ccc2c(c1)N(S(=O)(=O)c1cccs1)CCC2
COc1cccc(/C=N/NC(=O)C(=O)Nc2ccccc2OC(F)(F)C(F)F)c1O
Cc1ccc(-c2nn(-c3ccccc3)cc2C(=O)N2CCN(c3ccccn3)CC2)cc1
COc1ccc(S(=O)(=O)N(C(=O)C(C)C)c2ccc3oc(=O)sc3c2)cc1
COc1nc(-c2ccccc2)cc(-c2ccc3c(c2)OCO3)c1C#N
C/C(=N\NC(=O)c1c(Cl)c(C)nn1C)c1ccc(NC(=O)C2CCC2)cc1
COc1ccc2c(c1)sc(N)[n+]2Cc1cc(C)cc2cccnc12
CCN(CC)c1ccc(/C=N/NC(=O)c2ccco2)c(O)c1
Cc1cc(N/N=C/c2ccccc2O)c2ccccc2n1
Cc1ccccc1-c1nc(CS(=O)(=O)CC(=O)NCc2ccccc2)c(C)o1
Cc1ccc(-c2ccc3c(c2)O[C@H](CN(C)Cc2ccccn2)[C@@H](C)CN([C@H](C)CO)S3(=O)=O)cc1
COc1ccc(S(=O)(=O)Nc2ccc3c(c2)C(=O)N([C@H](C)CO)C[C@@H](C)[C@@H](CN(C)Cc2ccc(Cl)c(Cl)c2)O3)cc1
c1coc(-c2nc3ccccc3s2)c1
Clc1ccc2c(c1)-c1ccccc1C1=NCCN12
Cc1ccc(N(C)S(=O)(=O)c2ccc(-c3cnc(C4CC4)o3)cc2)cc1
Cc1ccnc2c1ccc1cccnc12
Cc1ccc(COc2ccccc2-c2cc(C(=O)N/N=C/c3cccnc3)[nH]n2)cc1
CC(C)(C)c1cc(C(=O)NN)n(Cc2ccc(Cl)cc2Cl)n1
COc1ccccc1Nc1c2c(nc3ccccc13)CCC2
CC(=NNC(=S)N1CC2CCC(CC2)C1)c1cnccn1
COc1cc(NC(=O)N2CCNC2=O)cc(C(=O)Nc2cccc(C(F)(F)F)c2)c1
COc1ccc(-c2ccc3oc(-c4ccc(OC)cc4)c(C#CCO)c3c2)cc1
COCCCN=C1NN=C(c2cc(C)n(Cc3ccco3)c2C)CS1
CC(=O)N1CCc2c(sc(NC(=O)c3ccc4c(c3)OCCO4)c2C#N)C1
O=C(c1cccc(S(=O)(=O)N2CCN(c3ccc(F)cc3)CC2)c1)N1CCCC(C(F)(F)F)C1 (centres undefined)
COc1ccccc1C(=O)NC(=S)/C=C1/N(C)c2ccccc2C1(C)C
COc1cc2c(C#CCCO)c(-c3ccsc3)oc(=O)c2cc1OC
CC(=O)NC(c1ccc(C(C)C)cc1)c1ccc2cccnc2c1O (centres undefined)
O=C(Nc1cccc(C2=NCCN2)c1)Nc1cccc(C2=NCCN2)c1
Cc1ccc2c(c1)CCCN2C(=O)CCc1nc2ccccc2c(=O)[nH]1
COc1ccc2cc(CN(CC3CCCO3)C(=S)Nc3ccccc3)c(=O)[nH]c2c1 (centres undefined)
COc1ccc(Nc2nc3cc(-c4sccc4C)sc3c(=O)n2C)cc1OC
Cc1ccc2cc(CN(CC3CCCO3)C(=S)Nc3ccccc3)c(=O)[nH]c2c1C (centres undefined)
CCOC(=O)N1CCC(NC(=O)c2ccc3c(c2)N=C(C)c2c(C)ccc(C)c2S3)CC1
O=C(Nc1ccc(Br)cn1)c1cccc2ccccc12
Cc1cc2c(cc1S(=O)(=O)Nc1ccc(F)cc1)n(C)c(=O)c(=O)n2C
CC(=O)Nc1ccc(S(=O)(=O)NC2=C(N3CCN(Cc4ccccc4)CC3)C(=O)c3ccccc3C2=O)cc1
N#Cc1c(-c2ccc(F)cc2)c(-c2ccc(F)cc2)nn(CCO)c1=O
C[C@@H]1CN([C@H](C)CO)C(=O)c2cc(NS(=O)(=O)c3ccc(Cl)cc3)ccc2O[C@@H]1CN(C)Cc1ccc(-c2ccccc2)cc1
COc1ccc2c3c([nH]c2c1)[C@H](CO)N(C(=O)C1CCOCC1)CC31CCN(Cc2cccc(F)c2)CC1
Cc1cc(C(=O)N/N=C/c2ccc(N(C)C)cc2)c2ccccc2n1
